Holding throughout (experiment): NCI-60 one-dose screen, 48 h (100 = growth as untreated, 0 = no growth, -100 = all killed)
One test deals with A549/ATCC NSCLC. Conditions: 10 µM unless noted.
The subject of the next test is DU-145 prostate. Conditions: 10 µM unless noted.
The test system of a further test is K-562 leukemia. Conditions: 10 µM unless noted.
The subject of a further test is RXF 393 renal. Conditions: 10 µM unless noted.
Another test concerns SF-295 CNS. Conditions: 10 µM unless noted.
Another test has as its system UACC-257 melanoma. To be noted: 10 µM unless noted.
A further test relates to HT29 colon. Conditions: 10 µM unless noted.
The subject of a further test is SNB-75 CNS. Conditions: 10 µM unless noted.
Another test concerns SK-MEL-2 melanoma. Conditions: 10 µM unless noted.
A further test relates to ACHN renal. To be noted: 10 µM unless noted.
The subject of the next test is CAKI-1 renal. Conditions: 10 µM unless noted.
The next test deals with A498 renal. To be noted: 10 µM unless noted.
The subject of another test is HL-60(TB) leukemia. To be noted: 10 µM unless noted.
The subject of another test is OVCAR-5 ovarian. To be noted: 10 µM unless noted.
The test system of the next test is OVCAR-4 ovarian. Conditions: 10 µM unless noted.
In another test the test system is SK-OV-3 ovarian. To be noted: 10 µM unless noted.
The subject of the next test is HS 578T breast. To be noted: 10 µM unless noted.
For the next test, the system named is NCI/ADR-RES ovarian. To be noted: 10 µM unless noted.
The subject of the next test is T-47D breast. To be noted: 10 µM unless noted.
In a further test the test system is BT-549 breast. To be noted: 10 µM.

Each structure is given as a SMILES string. The panel holds about 83,000 compounds, 20% with a hit somewhere; the sample as a whole holds those more often.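 Values shown are percent growth following 48 h exposure of cells in 96-well plates to a single concentration of compound; below 10 was considered active.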 Values without a mark were called inactive. Calls of active or inactive are those of the source.

In the case of `CC(C)(C)NCC(O)c1ccccc1Cl` (stereo not given), the growth in the test with A549/ATCC NSCLC was 11.5%; in the test with DU-145 prostate, -27.8% (active); with K-562 leukemia it was 17.5%; in the test on RXF 393 renal, -19.8% (active); with SF-295 CNS it was -3.79% (active); in the test on UACC-257 melanoma it was 54.5%. The growth was 2.91% (active) with HT29 colon; -24.4% (active) in the test with SNB-75 CNS; -20.2% (active) in the test on SK-MEL-2 melanoma; 53.7% in the test with ACHN renal; 54.6% in the test on CAKI-1 renal; -9.2% (active) in the test on A498 renal. The growth in the test with HL-60(TB) leukemia was 1.68% (active); in the test on OVCAR-5 ovarian, 11%; in the test on OVCAR-4 ovarian it was 60.3%; in the test with SK-OV-3 ovarian, 9.23% (active); in the test on HS 578T breast, 3.29% (active); in the test on NCI/ADR-RES ovarian it was 85.6%. Also, the growth is 51.5% in the test on T-47D breast and 35.2% with BT-549 breast.
On to `CC(C)C1c2ccc(O)cc2Oc2nc(N)c(C#N)c(N)c21` (stereo not given), for which the growth in the test on A549/ATCC NSCLC is 91.4%; in the test on DU-145 prostate, 115%; in the test with K-562 leukemia it was 92.5%; in the test on SF-295 CNS, 107%; in the test on UACC-257 melanoma it was 105%; in the test on HT29 colon, 109%. The growth with SNB-75 CNS is 81.4%; with SK-MEL-2 melanoma, 109%; with ACHN renal, 92.5%; with CAKI-1 renal it was 93.5%; with A498 renal, 88.4%; in the test on HL-60(TB) leukemia, 102%. In addition, the growth in the test on OVCAR-5 ovarian was 104%; in the test with OVCAR-4 ovarian it was 101%; in the test on SK-OV-3 ovarian it was 116%; in the test with HS 578T breast it was 91.4%; with NCI/ADR-RES ovarian, 102%; in the test on T-47D breast it was 87.5%. In addition, the growth in the test with BT-549 breast was 84.2%.
Regarding `CC(C)N=C(NC(C)C)N1CC1`, the growth is 101% with A549/ATCC NSCLC; 122% with DU-145 prostate; 124% in the test with K-562 leukemia; 122% with RXF 393 renal; 102% in the test on SF-295 CNS; 105% with UACC-257 melanoma. The growth is 111% with HT29 colon; 95.4% in the test on SNB-75 CNS; 112% in the test with SK-MEL-2 melanoma; 109% in the test on ACHN renal; 99.3% in the test with CAKI-1 renal; 116% in the test on A498 renal. For the same compound, the growth with HL-60(TB) leukemia is 104%; with OVCAR-5 ovarian, 106%; in the test with OVCAR-4 ovarian, 104%; in the test on SK-OV-3 ovarian, 115%; in the test with HS 578T breast, 107%; in the test with NCI/ADR-RES ovarian, 113%. In addition, the results for the growth in the test with T-47D breast and with BT-549 breast were 111% and 114%, respectively.
As for `CC(N)Cc1ccc(O)cc1` (stereo not given), the growth was 103% in the test on A549/ATCC NSCLC; 112% in the test with DU-145 prostate; 94.8% in the test on K-562 leukemia; 112% with RXF 393 renal; 118% with SF-295 CNS; 94.6% in the test with UACC-257 melanoma. Moreover, the growth in the test on HT29 colon was 98.4%; in the test on SNB-75 CNS, 107%; in the test with SK-MEL-2 melanoma it was 94.8%; in the test on ACHN renal it was 108%; in the test with CAKI-1 renal, 103%; in the test with A498 renal, 80.7%. Moreover, the growth in the test with HL-60(TB) leukemia was 90.2%; with OVCAR-5 ovarian, 104%; in the test on OVCAR-4 ovarian it was 124%; with SK-OV-3 ovarian, 105%; in the test with HS 578T breast, 103%; with NCI/ADR-RES ovarian, 103%. Further, the growth is 98.3% in the test on T-47D breast and 126% in the test with BT-549 breast.
As for `CCC1([N+](=O)[O-])COP(=O)(NCc2cccnc2)OC1` (stereo not given), the growth with A549/ATCC NSCLC is 102%; in the test with DU-145 prostate it was 103%; in the test with K-562 leukemia, 106%; in the test with RXF 393 renal it was 106%; in the test with SF-295 CNS, 104%; in the test on UACC-257 melanoma it was 113%. Moreover, the growth in the test on HT29 colon is 116%; in the test on SNB-75 CNS, 104%; in the test on SK-MEL-2 melanoma, 111%; in the test with ACHN renal, 113%; in the test on CAKI-1 renal it was 103%; with A498 renal, 94.3%. Also, the growth with HL-60(TB) leukemia is 107%; with OVCAR-5 ovarian it was 99.7%; with OVCAR-4 ovarian it was 112%; in the test on SK-OV-3 ovarian it was 94.4%; in the test on HS 578T breast, 107%; in the test with NCI/ADR-RES ovarian, 112%. Besides, in the test with BT-549 breast, the growth is 114%.
For the compound `C[C@]12CC[C@H](OC3OC(O)C(O)C(O)C3O)C=C1CCC1C2CC[C@]2(C)[C@@H](c3ccc(=O)oc3)CC[C@]12O` (stereo not given in full), the growth in the test with A549/ATCC NSCLC is 102%; in the test with DU-145 prostate, -100% (active); in the test on K-562 leukemia it was -35.3% (active); in the test on RXF 393 renal it was -24.3% (active); in the test on SF-295 CNS it was -77.7% (active); in the test on UACC-257 melanoma, 112%. The growth is -84.5% (active) in the test with HT29 colon; -53.2% (active) in the test on SNB-75 CNS; -61.3% (active) with SK-MEL-2 melanoma; -62.6% (active) in the test with CAKI-1 renal; -23.3% (active) in the test with A498 renal; -57.3% (active) in the test on HL-60(TB) leukemia. Moreover, the growth is -41.9% (active) in the test on OVCAR-4 ovarian; -93.7% (active) with SK-OV-3 ovarian; 9.56% (active) in the test with HS 578T breast; -71.2% (active) in the test on NCI/ADR-RES ovarian; -71.4% (active) in the test on T-47D breast; -92.3% (active) with BT-549 breast.
Consider `O=C(NCCNC(=O)c1ccc([As](O)O)cc1)c1ccc([As](O)O)cc1`, for which the growth in the test on A549/ATCC NSCLC is 109%; in the test on DU-145 prostate, 103%; in the test on K-562 leukemia it was 116%; with RXF 393 renal, 105%; with SF-295 CNS, 107%; in the test on UACC-257 melanoma, 103%. The growth in the test with HT29 colon was 112%; in the test with SNB-75 CNS it was 87.5%; in the test with SK-MEL-2 melanoma, 103%; in the test with ACHN renal it was 106%; in the test with CAKI-1 renal it was 98.3%; in the test with A498 renal, 92%. Further, the growth with HL-60(TB) leukemia was 105%; with OVCAR-5 ovarian, 114%; in the test with OVCAR-4 ovarian it was 105%; in the test with SK-OV-3 ovarian it was 104%; in the test on HS 578T breast, 91.7%; with NCI/ADR-RES ovarian, 101%. For the same compound, the growth in the test with T-47D breast was 100%; in the test with BT-549 breast it was 111%.
`COc1cc(/C=C\c2cc(OC)c(OC)c(OC)c2)cc(N/C=C\C(=O)c2ccc(OC(F)(F)F)cc2)c1OC`: the growth is 19.4% with A549/ATCC NSCLC; 14.4% with DU-145 prostate; 4.67% (active) in the test with K-562 leukemia; 9.29% (active) in the test on SF-295 CNS; 51.1% with UACC-257 melanoma; -36.6% (active) in the test on HT29 colon. Besides, the growth was -8.84% (active) in the test on SNB-75 CNS; -13.4% (active) with SK-MEL-2 melanoma; 43% in the test on ACHN renal; 45.5% in the test on CAKI-1 renal; -1.24% (active) with A498 renal; 11% in the test on HL-60(TB) leukemia. The growth with OVCAR-5 ovarian was 44.2%; in the test with OVCAR-4 ovarian, 57.4%; in the test on SK-OV-3 ovarian, 19.9%; in the test on HS 578T breast it was 29.4%; with NCI/ADR-RES ovarian it was 5.87% (active); in the test on T-47D breast, 37.9%. Also, the growth with BT-549 breast was 44.8%.

(Values after PubChem BioAssay (NCI).)
